Measured values taken from PubChem BioAssay.
The source made the active and inactive calls.

Key:
[1] = compound effects on lung adenocarcinoma cell viability – A549, calcein-AM fluorescence, 48 h, basal, profiling panel (AID 1162); details: higher = more signal
[2] = compound effects on differentiated 3T3-L1 adipocyte viability – cell-based, 3T3-L1 adipocytes, calcein-AM fluorescence, 48 h, basal, profiling panel (AID 1163); details: 3T3-L1 adipocytes viability, higher = more signal
[3] = compound effects on hepatocellular carcinoma cell viability – HepG2, calcein-AM fluorescence, 48 h, basal, profiling panel (AID 1164); details: higher = more signal
[4] = compound effects on multiple myeloma cell viability – MM1S, calcein-AM fluorescence, 48 h, basal, profiling panel (AID 1165); details: higher = more signal;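 further: viability of MM1S multiple myeloma cells under basal unstimulated conditions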
[5] = calcein-AM signal in unstimulated myeloma cells – cell-based, calcein-AM fluorescence, 48 h, PK04 Diversity Set, profiling panel (AID 1166); details: RPMI8226 myeloma viability, higher = more signal;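 further: cells grown under basal conditions without added stimulus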
[6] = JC-1 mitochondrial signal, unstimulated HepG2 cells – cell-based, JC-1 fluorescence, 24 h, 100 nL compound, profiling panel (AID 1167); details: HepG2 mitochondrial potential, higher = more signal
[7] = JC-1 mitochondrial signal, unstimulated adipocytes – cell-based, JC-1 fluorescence, 3T3-L1 adipocytes, 24 h, 100 nL compound, profiling panel (AID 1168); details: JC-1 mitochondrial fluorescence, higher = more signal, called active from +8 up or from −8 down
[8] = JC-1 mitochondrial signal, unstimulated myeloma cells – cell-based, JC-1 fluorescence, RPMI8226, 24 h, 100 nL compound, profiling panel (AID 1169); details: JC-1 mitochondrial potential fluorescence, higher = more signal
[9] = JC-1 mitochondrial signal, unstimulated MM1S myeloma – cell-based, JC-1 fluorescence, 24 h, 100 nL compound, profiling panel (AID 1170); details: MM1S mitochondrial potential, higher = more signal
[10] = resazurin metabolic signal in A549 cells – cell-based, resazurin fluorescence, 24 h, PK04 Diversity Set, profiling panel (AID 1171); details: A549 viability, higher = more signal, called active from +8 up or from −8 down
Further: test concentration not given here.

| Compound | z-score [1] | z-score [2] | z-score [3] | z-score [4] | z-score [5] | z-score [6] | z-score [7] | z-score [8] | z-score [9] | z-score [10] |
| --- | --- | --- | --- | --- | --- | --- | --- | --- | --- | --- |
| COc1ccc(C(=O)Nc2ccc(CN3C(=O)[C@@]4(O[C@@H](CC(=O)N5CCC[C@H]5CO)[C@H]([Si](C)(C)c5ccc(OC)cc5)[C@H]4C)c4ccccc43)cc2)cc1 | 0.571 | 0.0638 | 0.269 | -2.5 | -3.93 | 3.78 | 0.926 (inactive) | -1.09 | -0.447 | 0.336 (inactive) |
| CCOc1cc(C(O)C2C=CC3C(=O)N(c4ccccc4)C(=O)C3N2Nc2ccccc2)ccc1O (stereo not given) | -0.0398 | -1.24 | 0.992 | -3.04 | 0.461 | -1.32 | -2.33 (inactive) | 0.279 | -0.817 | 0.314 (inactive) |
| C#CCN(CC=C(C)C)[C@H](CO)c1ccccc1 | -0.589 | 1.37 | -0.7 | 0.0539 | -1.2 | -1.16 | 0.27 (inactive) | -0.383 | 0.471 | -0.665 (inactive) |
| COc1cc2c(cc1OC)CN(C(=O)[C@H]1[C@@H]3C(=O)O[C@@H](c4ccccc4)[C@@H](c4ccccc4)N3[C@@H](c3ccc(O)cc3)[C@]13C(=O)Nc1ccc(C#CC4=CCCCC4)cc13)CC2 | -0.59 | 0.474 | 0.679 | -0.35 | -2.23 | -0.259 | 2.83 (inactive) | -0.243 | -0.101 | -0.435 (inactive) |
| CCCCCN1CC=CC23O[C@@H]4/C=C\CCCOC(=O)C4[C@H]2C(=O)N(C(CO)C(C)C)[C@@H]3C1=O (stereo not given in full) | -0.436 | 0.737 | -1.05 | 0.693 | 0.108 | -0.335 | -0.0791 (inactive) | 0.0204 | -0.407 | 0.534 (inactive) |
| CS(=O)(=O)CCOC(=O)C1=CC(CCCO)=CC(c2ccc(CN3CCCC3)cc2)N(Cc2cc3c(cc2Br)OCO3)C=C1C(=O)OCCS(C)(=O)=O (stereo not given) | 1.94 | -0.0958 | -0.0078 | -0.315 | 0.0614 | 3.02 | 0.771 (inactive) | 0.00988 | 1.29 | 0.778 (inactive) |
| O=C1C2C=CC(C(O)c3c(F)cccc3Cl)N(Nc3ccccc3)C2C(=O)N1c1ccccc1 (stereo not given) | 1.14 | -1.4 | 0.309 | -0.474 | 0.474 | -1.41 | 0.455 (inactive) | -0.235 | -0.488 | -0.0768 (inactive) |
| C[C@]1(C(=O)NC2CC2)c2ccccc2C(=O)N(Cc2cc(C(F)(F)F)cc(C(F)(F)F)c2)[C@H]1c1ccc(CO)cc1 | 1.34 | 0.254 | 1.44 | 0.274 | 0.56 | 2.04 | -0.0278 (inactive) | -0.105 | -0.262 | 0.89 (inactive) |
| C=CCOC(=O)[C@H]1[C@@H]2C(=O)O[C@@H](c3ccccc3)[C@@H](c3ccccc3)N2[C@@H](c2ccc(OCCOC(=O)[C@H]3C[C@H]4C(=O)N[C@@H](CC(C)C)C(=O)N4[C@H]3c3ccc(O)cc3)cc2)[C@]12C(=O)Nc1ccc(I)cc12 | 0.709 | -0.212 | 1.8 | -2.02 | 0.0851 | -0.626 | -0.804 (inactive) | -0.418 | -0.859 | 0.0559 (inactive) |
| CC(C)c1ccc(NN2C(C(O)c3cc(C(F)(F)F)cc(C(F)(F)F)c3)C=CC3C(=O)N(c4ccccc4)C(=O)C32)cc1 (stereo not given) | -2.37 | 0.15 | -3.12 | -3.4 | -4.14 | -2.69 | -0.414 (inactive) | -0.873 | -1.57 | -2.11 (inactive) |
| COCCOC(=O)N1C(=O)[C@@]2(c3cc(C#CC4=CCCCC4)ccc31)[C@H](C(=O)N1CCc3cc(OC)c(OC)cc3C1)[C@H]1C(=O)O[C@H](c3ccccc3)[C@H](c3ccccc3)N1[C@@H]2c1ccc(OCCO)cc1 | -0.989 | 0.847 | -1.2 | -1.84 | -0.691 | -0.207 | 1.22 (inactive) | -0.621 | -0.968 | 0.531 (inactive) |
| CCCCC(=C=CC[C@@H](O)c1ccccc1OCCO)CCO | 0.499 | 0.337 | 0.595 | -0.0292 | 0.181 | 0.251 | -0.321 (inactive) | 0.11 | 0.502 | 0.245 (inactive) |
| C[C@@H]1ON(c2cccc(C(=O)OC(C)(C)C)c2)[C@H](c2ccc(Br)cc2)[C@H]1C(=O)N1C(=O)OC[C@H]1Cc1ccccc1 | 0.407 | -0.941 | -0.0479 | -0.357 | -0.205 | -0.344 | 0.375 (inactive) | 0.0362 | 1.88 | 0.319 (inactive) |
| COCCOC(=O)N1C(=O)[C@@]2(c3cc(C#CC4=CCCCC4)ccc31)[C@H](C(N)=O)[C@H]1C(=O)O[C@H](c3ccccc3)[C@H](c3ccccc3)N1[C@@H]2c1ccc(OCCO)cc1 | -0.0731 | -0.605 | 0.575 | -2.37 | -2.99 | -2.31 | 1.22 (inactive) | -0.799 | -1.82 | -2.15 (inactive) |
| COCCOC(=O)N1C(=O)[C@@]2(c3cc(C#CCCO)ccc31)[C@H](C(=O)Nc1nc3ccccc3s1)[C@H]1C(=O)O[C@H](c3ccccc3)[C@H](c3ccccc3)N1[C@@H]2c1ccc(OCCO)cc1 | -0.324 | -0.0713 | 0.555 | -0.315 | -0.234 | -3.53 | 0.823 (inactive) | -0.371 | -1.41 | 1.24 (inactive) |
